# Results: PMC5540273 (PLoS ONE, 2017)
# Where two headings read alike, the source gives them in different places.
# Columns and labels:
# STK16 = details: concentration: 1 μM, replicates: in singlicate; n = 1
# STK33 = details: concentration: 1 μM, replicates: in singlicate; n = 1
# STK35 = details: concentration: 1 μM, replicates: in singlicate; n = 1
# STK36 = details: concentration: 1 μM, replicates: in singlicate; n = 1
# STK39 = details: concentration: 1 μM, replicates: in singlicate; n = 1
# SYK = details: concentration: 1 μM, replicates: in singlicate; n = 1
# SgK110 = details: concentration: 1 μM, replicates: in singlicate; n = 1
# TAK1 = tested on: T1, TAK1; details: concentration: 1 μM, replicates: in singlicate; n = 1
# T1 construct: gene MAP3K7
# TAOK1 = details: concentration: 1 μM, replicates: in singlicate; n = 1
# TAOK2 = details: concentration: 1 μM, replicates: in singlicate; n = 1
# TAOK3 = details: concentration: 1 μM, replicates: in singlicate; n = 1
# TBK1 = details: concentration: 1 μM, replicates: in singlicate; n = 1
# TEC = details: concentration: 1 μM, replicates: in singlicate; n = 1
# TESK1 = details: concentration: 1 μM, replicates: in singlicate; n = 1
# TGFBR1 = details: n = 1
# TGFBR2 = details: concentration: 1 μM, replicates: in singlicate; n = 1
# TIE1 = details: concentration: 1 μM, replicates: in singlicate; n = 1
# TIE2 = tested on: T2, TIE2; details: concentration: 1 μM, replicates: in singlicate; n = 1
# T2 construct: gene TEK
# TLK1 = details: concentration: 1 μM, replicates: in singlicate; n = 1
# TLK2 = details: concentration: 1 μM, replicates: in singlicate; n = 1
# [1] = concentration: 1 μM, replicates: in singlicate
# 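Note: KINOMEscan kinase panel screen.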
compound,measurement,setting,value
Cc1ccc(NC(=O)Nc2cccc(Cl)c2)cc1-c1ccc(C(=O)Nc2ccncc2)cc1 [GSK1398468],%Inh,STK16,9%
same,%Inh,STK33,0%
same,%Inh,STK35,0%
same,%Inh,STK36,1%
same,%Inh,STK39,0%
same,%Inh,SYK,3%
same,%Inh,SgK110,0%
same,%Inh,TAK1,0%
same,%Inh,TAOK1,0%
same,%Inh,TAOK2,0%
same,%Inh,TAOK3,0%
same,%Inh,TBK1,5%
same,%Inh,TEC,13%
same,%Inh,TESK1,18%
same,%Inh,TGFBR1; [1],30%
same,%Inh,TGFBR2,0%
same,%Inh,TIE1,0%
same,%Inh,TIE2,0%
same,%Inh,TLK1,0%
same,%Inh,TLK2,12%
COc1cccc(NC(=O)NC2CCN(c3ccnc(Nc4ccc(F)cc4)n3)C2)c1 (stereo not shown) [GSK1379721],%Inh,STK16,16%
same,%Inh,STK33,0%
same,%Inh,STK35,0%
same,%Inh,STK36,0%
same,%Inh,STK39,9%
same,%Inh,SYK,0%
same,%Inh,SgK110,0%
same,%Inh,TAK1,0%
same,%Inh,TAOK1,0%
same,%Inh,TAOK2,0%
same,%Inh,TAOK3,2%
same,%Inh,TBK1,16%
same,%Inh,TEC,0%
same,%Inh,TESK1,32%
same,%Inh,TGFBR1; [1],15%
same,%Inh,TGFBR2,0%
same,%Inh,TIE1,0%
same,%Inh,TIE2,0%
same,%Inh,TLK1,6%
same,%Inh,TLK2,4%
Cc1cccc(-c2nc(Nc3ccc4[nH]ncc4c3)c3ccccc3n2)n1 [GW857175],%Inh,STK16,17%
same,%Inh,STK33,0%
same,%Inh,STK35,0%
same,%Inh,STK36,15%
same,%Inh,STK39,14%
same,%Inh,SYK,5%
same,%Inh,SgK110,0%
same,%Inh,TAK1,0%
same,%Inh,TAOK1,33%
same,%Inh,TAOK2,9%
same,%Inh,TAOK3,19%
same,%Inh,TBK1,35%
same,%Inh,TEC,3%
same,%Inh,TESK1,5%
same,%Inh,TGFBR2,0%
same,%Inh,TIE1,17%
same,%Inh,TIE2,49%
same,%Inh,TLK1,23%
same,%Inh,TLK2,0%
Cc1ccc(-c2cc(-c3c[nH]nc3-c3ccccn3)ccn2)cc1 [GW684088],%Inh,STK16,28%
same,%Inh,STK33,0%
same,%Inh,STK35,0%
same,%Inh,STK36,23%
same,%Inh,STK39,0%
same,%Inh,SYK,21%
same,%Inh,SgK110,2%
same,%Inh,TAK1,15%
same,%Inh,TAOK1,0%
same,%Inh,TAOK2,0%
same,%Inh,TAOK3,0%
same,%Inh,TBK1,26%
same,%Inh,TEC,0%
same,%Inh,TESK1,0%
same,%Inh,TGFBR1; 1 µM,89%
same,%Inh,TGFBR2,77%
same,%Inh,TIE1,0%
same,%Inh,TIE2,13%
same,%Inh,TLK1,24%
same,%Inh,TLK2,10%
O=S(=O)(c1ccc(-c2ccnc3[nH]ccc23)cc1)N1CCCC1 [GSK846226],%Inh,STK16,67%
same,%Inh,STK33,0%
same,%Inh,STK35,0%
same,%Inh,STK36,0%
same,%Inh,STK39,0%
same,%Inh,SYK,13%
same,%Inh,SgK110,0%
same,%Inh,TAK1,1%
same,%Inh,TAOK1,0%
same,%Inh,TAOK2,0%
same,%Inh,TAOK3,0%
same,%Inh,TBK1,33%
same,%Inh,TEC,4%
same,%Inh,TESK1,9%
same,%Inh,TGFBR1; [1],0%
same,%Inh,TGFBR2,0%
same,%Inh,TIE1,0%
same,%Inh,TIE2,0%
same,%Inh,TLK1,24%
same,%Inh,TLK2,19%
COc1cccc(-c2cc(-c3c[nH]nc3-c3ccccn3)ccn2)c1 [GW680338],%Inh,STK16,8%
same,%Inh,STK33,0%
same,%Inh,STK35,0%
same,%Inh,STK36,25%
same,%Inh,STK39,13%
same,%Inh,SYK,17%
same,%Inh,SgK110,17%
same,%Inh,TAK1,0%
same,%Inh,TAOK1,0%
same,%Inh,TAOK2,0%
same,%Inh,TAOK3,0%
same,%Inh,TBK1,0%
same,%Inh,TEC,0%
same,%Inh,TESK1,15%
same,%Inh,TGFBR1; 1 µM,54%
same,%Inh,TGFBR2,32%
same,%Inh,TIE1,0%
same,%Inh,TIE2,0%
same,%Inh,TLK1,0%
same,%Inh,TLK2,0%
Clc1cc(Cl)cc(Nc2ccnc(Nc3cc(Cl)cc(Cl)c3)n2)c1 [GSK175726],%Inh,STK16,24%
same,%Inh,STK33,0%
same,%Inh,STK35,0%
same,%Inh,STK36,39%
same,%Inh,STK39,2%
same,%Inh,SYK,12%
same,%Inh,SgK110,0%
same,%Inh,TAK1,18%
same,%Inh,TAOK1,44%
same,%Inh,TAOK2,6%
same,%Inh,TAOK3,0%
same,%Inh,TBK1,28%
same,%Inh,TEC,0%
same,%Inh,TESK1,20%
same,%Inh,TGFBR1; [1],0%
same,%Inh,TGFBR2,7%
same,%Inh,TIE1,0%
same,%Inh,TIE2,0%
same,%Inh,TLK1,25%
same,%Inh,TLK2,3%
